Measured values from the supplement of paper PMC10849652.
The full data set covers some 8,800 targets. This sample favours those with a hit. About 0.5% of all pairs of compound and target were hits.

How the values were obtained:
Experiment in all cases: log2 fold change, soluble protein after heating vs DMSO (PISA); higher = thermal stabilisation; K562 lysate, 10 uM; active = over 0.2 and 3.5 SD of the protein, either way, in both replicates (recomputed)
alvocidib = compound: CN1CC[C@H](c2c(O)cc(O)c3c(=O)cc(-c4ccccc4Cl)oc23)[C@H](O)C1 [alvocidib]
How it was run: (§1)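 The values are log-two fold changes in thermal stability compared with solvent controls and come from duplicates. They were obtained by TMTpro 16plex LC-MS/MS, with channel sums equalised, on the supernatant after 21,000xg for 90 min. That supernatant came from crude K562 extract at 1 mg/mL protein treated with 10 μM compound for 30 min, heated for 3 min across 48°C-58°C, pooled and brought to 0.5% NP-40 at 4°C.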

Tubastatin A = compound: CN1CCc2c(c3ccccc3n2Cc2ccc(C(=O)NO)cc2)C1 [Tubastatin A]
How it was run: as §1

[1] = compound: CNC(=O)C1=CC=CC=C1NC2=NC(=NC=C2Cl)NC3=C(C=C(C=C3)N4CCOCC4)OC
How it was run: as §1

defactinib = compound: CNC(=O)c1ccc(Nc2ncc(C(F)(F)F)c(NCc3nccnc3N(C)S(C)(=O)=O)n2)cc1 [defactinib]
How it was run: as §1

[2] = compound: CNc1nc(-c2ccc3c(N)n[nH]c3c2)cc(N2C[C@@H](C(=O)NC3CCCCC3)CC[C@H]2C)n1
How it was run: as §1

encorafenib = compound: COC(=O)N[C@@H](C)CNc1nccc(-c2cn(C(C)C)nc2-c2cc(Cl)cc(NS(C)(=O)=O)c2F)n1 [encorafenib]
How it was run: as §1

[3] = compound: COC(=O)[C@H](CCSC)NC(=O)C1=C(C=C(C=C1)NC[C@H](CS)N)C2=CC=CC=C2
How it was run: as §1

alisertib = compound: COc1cc(Nc2ncc3c(n2)-c2ccc(Cl)cc2C(c2c(F)cccc2OC)=NC3)ccc1C(=O)O [alisertib]
How it was run: as §1

[4] = compound: COc1cc2nc(-c3cc(F)ccc3O)nc(N[C@@H]3CNC[C@H]3C(C)(C)O)c2cc1OC
How it was run: as §1

gefitinib = compound: COc1cc2ncnc(Nc3ccc(F)c(Cl)c3)c2cc1OCCCN1CCOCC1 [gefitinib]
How it was run: as §1

lapatinib = compound: CS(=O)(=O)CCNCc1ccc(-c2ccc3ncnc(Nc4ccc(OCc5cccc(F)c5)c(Cl)c4)c3c2)o1 [lapatinib]
How it was run: as §1

pictilisib = compound: CS(=O)(=O)N1CCN(Cc2cc3nc(-c4cccc5[nH]ncc45)nc(N4CCOCC4)c3s2)CC1 [pictilisib]
How it was run: as §1

crizotinib = compound: C[C@@H](Oc1cc(-c2cnn(C3CCNCC3)c2)cnc1N)c1c(Cl)ccc(F)c1Cl [crizotinib]
How it was run: as §1

[5] = compound: C[C@H](C1=CC=C(C=C1)C(=O)NC2=C3C=CNC3=NC=C2)N
How it was run: as §1

duvelisib = compound: C[C@H](Nc1ncnc2nc[nH]c12)c1cc2cccc(Cl)c2c(=O)n1-c1ccccc1 [duvelisib]
How it was run: as §1

gandotinib = compound: Cc1cc(Nc2cc(CN3CCOCC3)c3nc(C)c(Cc4ccc(Cl)cc4F)n3n2)n[nH]1 [gandotinib]
How it was run: as §1

tozasertib = compound: Cc1cc(Nc2cc(N3CCN(C)CC3)nc(Sc3ccc(NC(=O)C4CC4)cc3)n2)n[nH]1 [tozasertib]
How it was run: as §1

bafetinib = compound: Cc1ccc(NC(=O)c2ccc(CN3CC[C@H](N(C)C)C3)c(C(F)(F)F)c2)cc1Nc1nccc(-c2cncnc2)n1 [bafetinib]
How it was run: as §1

[6] = compound: Cc1cccc(CC(=O)N2CCc3c2ccc(-c2cn(C)c4ncnc(N)c24)c3F)n1
How it was run: as §1

doramapimod = compound: Cc1ccc(-n2nc(C(C)(C)C)cc2NC(=O)Nc2ccc(OCCN3CCOCC3)c3ccccc23)cc1 [doramapimod]
How it was run: as §1

Measured: log2 fold change

MAPK14 isoform 2 (UniProt Q16539)
inactive: alvocidib 0.154 | Tubastatin A -0.121 | [1] 0.299 | defactinib 0.01 | [2] -0.041 | encorafenib 0.454 | [3] 0.257 | alisertib -0.065 | [4] -0.004 | gefitinib 0.144 | lapatinib -0.008 | pictilisib -0.054 | crizotinib -0.028 | [5] 0.222 | duvelisib -0.026 | gandotinib -0.086 | tozasertib 0.001 | bafetinib 0.765 | [6] -0.122

MRPL30 isoform 2 (UniProt Q8TCC3)
active: alvocidib 0.419 | [5] 0.746 | gandotinib -0.373 | [6] -0.458
inactive: Tubastatin A 0.034 | [1] -0.003 | [2] -0.002 | encorafenib -0.049 | [3] -0.034 | alisertib -0.033 | [4] -0.003 | gefitinib -0.013 | lapatinib 0.03 | pictilisib -0.029 | crizotinib -0.094 | duvelisib 0.068 | tozasertib 0.158 | doramapimod 0.013 | bafetinib 0.043

MRPL19 (UniProt P49406)
inactive: alvocidib -0.056 | Tubastatin A -0.119 | [1] -0.036 | defactinib -0.005 | [2] -0.052 | encorafenib -0.003 | [3] 0.042 | alisertib 0.037 | [4] -0.03 | gefitinib 0.043 | lapatinib -0.026 | pictilisib -0.024 | crizotinib -0.071 | [5] -0.094 | duvelisib -0.026 | gandotinib 0.029 | tozasertib 0.014 | doramapimod 0.011 | bafetinib -0.048 | [6] 0.051

KRAS (UniProt P01116)
UniProt P01116, sequence (P01116 whole entry, looked up): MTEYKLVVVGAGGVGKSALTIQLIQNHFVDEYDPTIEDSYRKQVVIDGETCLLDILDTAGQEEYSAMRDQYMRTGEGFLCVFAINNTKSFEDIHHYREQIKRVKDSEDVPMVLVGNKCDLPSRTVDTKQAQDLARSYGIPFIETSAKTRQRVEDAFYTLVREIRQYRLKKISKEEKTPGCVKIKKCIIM
inactive: alvocidib -0.071 | Tubastatin A 0.059 | [1] -0.048 | defactinib -0.01 | [2] -0.005 | encorafenib 0.01 | [3] 0.043 | alisertib -0.016 | [4] -0.042 | gefitinib 0.139 | lapatinib 0.019 | crizotinib 0.017 | [5] -0.078 | duvelisib 0.001 | gandotinib 0.044 | tozasertib -0.013 | doramapimod 0.006 | [6] 0.145

MAP4K2 (UniProt Q12851)
UniProt Q12851, sequence (Q12851 whole entry, looked up): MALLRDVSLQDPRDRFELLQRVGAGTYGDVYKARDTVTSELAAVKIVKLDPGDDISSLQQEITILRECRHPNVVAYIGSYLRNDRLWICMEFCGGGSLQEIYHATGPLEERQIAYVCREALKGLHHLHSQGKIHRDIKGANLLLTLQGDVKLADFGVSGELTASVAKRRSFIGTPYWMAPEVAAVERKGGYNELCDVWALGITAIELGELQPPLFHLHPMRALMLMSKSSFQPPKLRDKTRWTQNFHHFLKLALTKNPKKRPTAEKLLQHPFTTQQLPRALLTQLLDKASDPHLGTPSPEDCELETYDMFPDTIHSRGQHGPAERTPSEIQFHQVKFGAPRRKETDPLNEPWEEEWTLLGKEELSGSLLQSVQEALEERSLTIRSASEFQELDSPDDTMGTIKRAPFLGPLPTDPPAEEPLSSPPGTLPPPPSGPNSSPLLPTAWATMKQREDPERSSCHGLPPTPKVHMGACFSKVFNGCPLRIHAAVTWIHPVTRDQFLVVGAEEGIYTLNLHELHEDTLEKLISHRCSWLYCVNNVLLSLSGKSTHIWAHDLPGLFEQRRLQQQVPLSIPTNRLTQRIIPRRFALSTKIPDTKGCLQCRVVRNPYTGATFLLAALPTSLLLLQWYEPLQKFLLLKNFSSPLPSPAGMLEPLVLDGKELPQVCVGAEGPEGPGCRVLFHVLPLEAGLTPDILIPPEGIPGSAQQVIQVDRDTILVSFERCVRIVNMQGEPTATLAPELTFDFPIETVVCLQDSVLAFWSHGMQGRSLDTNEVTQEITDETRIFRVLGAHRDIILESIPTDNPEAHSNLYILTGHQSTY
inactive: alvocidib 0.111 | Tubastatin A -0.189 | [1] -0.02 | defactinib 0.086 | [2] 0.055 | encorafenib -0.183 | [3] -0.234 | [4] 0.219 | lapatinib -0.164 | pictilisib 0.126 | [5] 0.145 | duvelisib 0.077 | gandotinib 0.273 | tozasertib 0.054 | doramapimod 0.035 | bafetinib -0.126 | [6] -0.015

MAST2 (UniProt Q6P0Q8)
UniProt Q6P0Q8, sequence (Q6P0Q8 whole entry, looked up): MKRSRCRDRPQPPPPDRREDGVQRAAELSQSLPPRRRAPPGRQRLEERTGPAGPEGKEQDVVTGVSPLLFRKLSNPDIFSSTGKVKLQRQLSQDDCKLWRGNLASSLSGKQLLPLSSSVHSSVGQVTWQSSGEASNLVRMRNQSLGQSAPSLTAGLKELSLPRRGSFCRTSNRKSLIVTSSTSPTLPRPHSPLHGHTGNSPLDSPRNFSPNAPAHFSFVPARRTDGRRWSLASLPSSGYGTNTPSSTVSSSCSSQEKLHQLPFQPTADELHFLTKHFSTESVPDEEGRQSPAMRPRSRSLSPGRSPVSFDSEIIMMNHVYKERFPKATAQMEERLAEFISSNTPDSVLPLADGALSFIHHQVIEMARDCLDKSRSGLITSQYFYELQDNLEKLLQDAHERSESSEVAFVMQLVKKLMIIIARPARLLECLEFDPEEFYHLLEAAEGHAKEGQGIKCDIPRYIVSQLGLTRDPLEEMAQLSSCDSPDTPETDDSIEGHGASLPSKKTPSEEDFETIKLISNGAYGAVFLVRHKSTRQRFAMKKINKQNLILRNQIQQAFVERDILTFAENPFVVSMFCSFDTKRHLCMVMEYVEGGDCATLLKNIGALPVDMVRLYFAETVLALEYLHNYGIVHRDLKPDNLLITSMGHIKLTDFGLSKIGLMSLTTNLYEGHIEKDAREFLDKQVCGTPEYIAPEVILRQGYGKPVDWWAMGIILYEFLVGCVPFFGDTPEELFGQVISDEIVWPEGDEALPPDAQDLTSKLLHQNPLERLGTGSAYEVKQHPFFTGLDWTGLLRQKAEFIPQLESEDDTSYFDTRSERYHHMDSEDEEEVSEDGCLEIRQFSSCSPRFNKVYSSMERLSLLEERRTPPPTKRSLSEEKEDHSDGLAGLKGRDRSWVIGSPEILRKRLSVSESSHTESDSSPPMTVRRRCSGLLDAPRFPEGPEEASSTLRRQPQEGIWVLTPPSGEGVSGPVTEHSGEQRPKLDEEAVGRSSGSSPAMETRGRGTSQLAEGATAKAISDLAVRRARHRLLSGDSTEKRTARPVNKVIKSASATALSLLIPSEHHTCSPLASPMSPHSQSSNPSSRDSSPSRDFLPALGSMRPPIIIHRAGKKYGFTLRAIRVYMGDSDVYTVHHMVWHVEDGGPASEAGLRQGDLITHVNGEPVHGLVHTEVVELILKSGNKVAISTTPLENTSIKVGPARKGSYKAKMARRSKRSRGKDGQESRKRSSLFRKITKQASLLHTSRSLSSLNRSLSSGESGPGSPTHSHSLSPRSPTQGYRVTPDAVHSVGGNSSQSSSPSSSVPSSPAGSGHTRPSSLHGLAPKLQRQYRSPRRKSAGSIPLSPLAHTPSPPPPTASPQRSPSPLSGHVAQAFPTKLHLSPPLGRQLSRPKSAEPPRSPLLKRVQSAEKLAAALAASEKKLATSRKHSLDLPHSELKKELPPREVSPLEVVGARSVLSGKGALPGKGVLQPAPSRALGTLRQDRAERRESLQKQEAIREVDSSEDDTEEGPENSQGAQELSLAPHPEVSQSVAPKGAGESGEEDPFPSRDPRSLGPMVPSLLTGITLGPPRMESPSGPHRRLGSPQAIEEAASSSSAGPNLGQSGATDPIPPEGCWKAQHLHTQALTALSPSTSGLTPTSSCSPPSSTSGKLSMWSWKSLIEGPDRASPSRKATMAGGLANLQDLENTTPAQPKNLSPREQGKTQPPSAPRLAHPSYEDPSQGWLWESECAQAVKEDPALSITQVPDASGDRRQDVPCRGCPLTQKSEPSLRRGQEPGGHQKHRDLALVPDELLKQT
inactive: alvocidib -0.096 | Tubastatin A -0.06 | [1] 0.219 | defactinib -0.009 | [2] -0.009 | encorafenib 0.114 | [3] 0.078 | [4] -0.002 | lapatinib 0.012 | pictilisib 0.161 | crizotinib -0.004 | [5] -0.171 | duvelisib -0.065 | gandotinib -0.07 | tozasertib 0.148 | doramapimod -0.034 | bafetinib -0.289 | [6] -0.092

LSS (UniProt P48449)
inactive: alvocidib -0.011 | Tubastatin A 0.021 | [1] -0.03 | defactinib -0.026 | [2] 0.021 | encorafenib 0.031 | [3] 0.02 | alisertib 0.011 | [4] 0.032 | gefitinib 0.055 | lapatinib 0 | pictilisib 0.11 | [5] 0.01 | duvelisib 0.008 | gandotinib 0.028 | tozasertib 0.02 | doramapimod 0.031 | bafetinib 0.13 | [6] -0.013
active: crizotinib 0.252

MAP2K5 (UniProt Q13163)
inactive: alvocidib 0.067 | Tubastatin A -0.033 | [1] 0.086 | defactinib -0.026 | [2] 0.329 | encorafenib 0.149 | [3] -0.15 | alisertib -0.016 | [4] 0.054 | gefitinib 0.155 | lapatinib 0.038 | pictilisib -0.021 | crizotinib -0.109 | [5] 0.013 | duvelisib 0.152 | gandotinib -0.089 | doramapimod -0.017 | bafetinib -0.436 | [6] 0.105

MARK2 (UniProt E9PC69)
inactive: alvocidib -0.032 | Tubastatin A -0.049 | [1] -0.187 | defactinib -0.087 | [2] 0.056 | encorafenib 0.181 | [3] 0.211 | alisertib 0.021 | [4] 0.01 | gefitinib -0.03 | lapatinib 0.003 | pictilisib 0.052 | crizotinib -0.14 | [5] 0.131 | duvelisib -0.068 | gandotinib -0.166 | tozasertib -0.233 | doramapimod 0.075 | bafetinib -0.071 | [6] 0.025

KIF26A (UniProt Q9ULI4)
active: Tubastatin A 0.566
inactive: alvocidib 0.022 | [1] -0.149 | defactinib -0.105 | [2] -0.021 | encorafenib -0.052 | [3] 0.035 | alisertib 0.004 | gefitinib 0.056 | pictilisib 0.039 | crizotinib 0.013 | [5] -0.065 | duvelisib -0.017 | gandotinib 0.003 | tozasertib 0.086 | doramapimod -0.002 | bafetinib -0.055 | [6] 0.002

KIF3C (UniProt O14782)
inactive: alvocidib 0.033 | Tubastatin A -0.018 | [1] -0.01 | defactinib 0.157 | [2] 0.058 | encorafenib 0.101 | [3] 0.024 | alisertib 0.247 | [4] 0.07 | gefitinib -0.029 | lapatinib -0.172 | crizotinib -0.177 | [5] -0.119 | duvelisib 0 | gandotinib -0.002 | tozasertib -0.394 | doramapimod -0.031 | [6] 0.152

MAP1S (UniProt Q66K74)
UniProt Q66K74, sequence (Q66K74 whole entry, looked up): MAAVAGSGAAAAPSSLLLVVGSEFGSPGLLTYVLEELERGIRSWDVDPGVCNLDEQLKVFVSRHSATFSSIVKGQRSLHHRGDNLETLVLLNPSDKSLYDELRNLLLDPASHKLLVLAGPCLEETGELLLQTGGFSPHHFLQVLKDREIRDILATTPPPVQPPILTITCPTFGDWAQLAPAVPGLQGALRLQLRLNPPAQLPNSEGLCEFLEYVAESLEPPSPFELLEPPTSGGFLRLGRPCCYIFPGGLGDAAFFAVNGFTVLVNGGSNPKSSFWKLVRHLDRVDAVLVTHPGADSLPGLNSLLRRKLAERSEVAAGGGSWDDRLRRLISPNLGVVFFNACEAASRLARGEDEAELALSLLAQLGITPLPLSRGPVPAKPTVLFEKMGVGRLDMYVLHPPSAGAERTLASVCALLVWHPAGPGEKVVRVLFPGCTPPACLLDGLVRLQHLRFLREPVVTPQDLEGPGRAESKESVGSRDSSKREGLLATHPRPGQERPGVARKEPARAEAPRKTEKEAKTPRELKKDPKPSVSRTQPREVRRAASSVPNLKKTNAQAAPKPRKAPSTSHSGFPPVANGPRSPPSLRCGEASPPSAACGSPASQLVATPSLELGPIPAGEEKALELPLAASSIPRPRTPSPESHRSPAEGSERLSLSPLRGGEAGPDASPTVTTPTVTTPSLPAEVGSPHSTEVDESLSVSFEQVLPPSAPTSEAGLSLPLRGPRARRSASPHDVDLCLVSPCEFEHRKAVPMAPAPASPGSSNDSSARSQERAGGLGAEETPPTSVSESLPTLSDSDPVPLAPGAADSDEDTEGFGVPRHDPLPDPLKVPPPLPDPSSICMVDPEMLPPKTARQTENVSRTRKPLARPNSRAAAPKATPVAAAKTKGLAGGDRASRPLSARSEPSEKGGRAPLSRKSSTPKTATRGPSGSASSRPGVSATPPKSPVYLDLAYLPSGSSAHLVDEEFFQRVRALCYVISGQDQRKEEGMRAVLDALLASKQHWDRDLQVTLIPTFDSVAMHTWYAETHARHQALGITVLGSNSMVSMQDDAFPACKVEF
inactive: alvocidib 0.027 | Tubastatin A -0.072 | [1] -0.01 | defactinib 0.018 | [2] -0.015 | encorafenib 0.008 | [3] 0.06 | alisertib 0.006 | [4] -0.008 | gefitinib -0.021 | lapatinib 0.009 | pictilisib -0.06 | crizotinib -0.016 | [5] -0.021 | duvelisib 0.004 | gandotinib -0.065 | tozasertib 0.035 | doramapimod 0.003 | bafetinib -0.03 | [6] 0.049

MED25 isoform 3 (UniProt Q71SY5)
UniProt Q71SY5, sequence (Q71SY5 whole entry, looked up): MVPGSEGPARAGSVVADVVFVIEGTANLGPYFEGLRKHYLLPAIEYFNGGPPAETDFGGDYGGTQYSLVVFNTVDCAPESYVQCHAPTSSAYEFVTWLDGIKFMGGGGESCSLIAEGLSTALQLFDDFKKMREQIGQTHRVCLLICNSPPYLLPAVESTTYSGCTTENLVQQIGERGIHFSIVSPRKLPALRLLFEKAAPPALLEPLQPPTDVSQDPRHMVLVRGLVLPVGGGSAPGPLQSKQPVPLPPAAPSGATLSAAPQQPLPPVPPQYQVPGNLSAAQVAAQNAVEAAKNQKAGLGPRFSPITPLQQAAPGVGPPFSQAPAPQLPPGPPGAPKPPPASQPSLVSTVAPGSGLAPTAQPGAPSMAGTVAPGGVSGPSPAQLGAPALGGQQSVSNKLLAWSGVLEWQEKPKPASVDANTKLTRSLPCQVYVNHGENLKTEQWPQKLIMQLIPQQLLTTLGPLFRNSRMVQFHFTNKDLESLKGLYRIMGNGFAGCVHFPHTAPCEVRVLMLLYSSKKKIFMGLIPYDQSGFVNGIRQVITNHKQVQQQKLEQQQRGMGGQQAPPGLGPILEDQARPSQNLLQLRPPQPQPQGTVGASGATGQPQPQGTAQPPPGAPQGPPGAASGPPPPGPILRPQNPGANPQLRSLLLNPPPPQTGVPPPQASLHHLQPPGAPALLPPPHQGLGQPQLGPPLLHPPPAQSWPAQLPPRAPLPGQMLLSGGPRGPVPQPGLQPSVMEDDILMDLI
inactive: alvocidib 0 | Tubastatin A 0.056 | [1] -0.033 | [2] -0.022 | encorafenib -0.123 | [3] 0.005 | alisertib 0.125 | [4] 0.01 | gefitinib -0.029 | lapatinib 0.018 | pictilisib -0.05 | crizotinib -0.05 | [5] 0.053 | duvelisib 0.063 | gandotinib -0.095 | tozasertib -0.109 | doramapimod -0.042 | bafetinib -0.023 | [6] -0.052

MOCS1 isoform 8 (UniProt Q9NZB8)
inactive: alvocidib -0.108 | Tubastatin A -0.008 | [1] 0.002 | defactinib 0.113 | [2] -0.105 | encorafenib 0.039 | [3] -0.055 | alisertib -0.099 | [4] 0.003 | lapatinib -0.022 | pictilisib -0.003 | crizotinib -0.046 | [5] -0.078 | duvelisib 0 | gandotinib 0.012 | tozasertib 0.11 | doramapimod 0.018 | bafetinib -0.032 | [6] 0.04
active: gefitinib 0.395

MARF1 (UniProt Q9Y4F3)
inactive: alvocidib -0.024 | Tubastatin A -0.194 | [1] 0.024 | defactinib -0.157 | [2] -0.021 | encorafenib 0.053 | [3] 0.086 | alisertib -0.056 | gefitinib 0.02 | pictilisib -0.212 | crizotinib -0.021 | [5] 0.035 | duvelisib -0.002 | gandotinib -0.1 | tozasertib -0.032 | doramapimod -0.004 | bafetinib -0.012 | [6] 0.095

MAPK14 (UniProt Q16539)
inactive: alvocidib 0.007 | Tubastatin A -0.203 | [1] 0.38 | defactinib -0.053 | [2] -0.043 | encorafenib 0.488 | [3] 0.314 | alisertib -0.144 | [4] 0.011 | gefitinib 0.295 | lapatinib -0.047 | pictilisib -0.004 | crizotinib -0.094 | [5] -0.034 | duvelisib -0.026 | gandotinib -0.037 | tozasertib 0.009 | [6] 0.015
active: bafetinib 1.03

LDAH isoform 2 (UniProt Q9H6V9)
UniProt Q9H6V9, sequence (Q9H6V9 whole entry, looked up): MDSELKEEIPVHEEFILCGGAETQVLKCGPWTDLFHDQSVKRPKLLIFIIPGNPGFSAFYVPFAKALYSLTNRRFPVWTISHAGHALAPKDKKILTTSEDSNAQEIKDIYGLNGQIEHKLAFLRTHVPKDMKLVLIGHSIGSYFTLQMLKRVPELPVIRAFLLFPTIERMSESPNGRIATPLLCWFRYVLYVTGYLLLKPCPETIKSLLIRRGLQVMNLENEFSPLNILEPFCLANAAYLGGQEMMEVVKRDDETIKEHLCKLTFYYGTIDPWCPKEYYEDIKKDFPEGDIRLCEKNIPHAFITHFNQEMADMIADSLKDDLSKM
inactive: alvocidib 0.003 | Tubastatin A -0.124 | [1] -0.012 | defactinib 0.012 | [2] -0.027 | encorafenib -0.03 | [3] 0.048 | alisertib 0 | [4] -0.036 | gefitinib 0.004 | lapatinib 0.014 | pictilisib 0.006 | crizotinib -0.062 | [5] -0.016 | duvelisib 0.008 | gandotinib -0.036 | tozasertib 0.06 | doramapimod 0.021 | bafetinib -0.01 | [6] 0.143
